Hits are enriched below; roughly 1.3% of the tested compounds scored in any of these assays.
UBC13 inh – human UBC13 polyubiquitination inhibition | UBC13 polyubiquitin chain formation, TR-FRET | inhibition, % at 20 µM | AID 485273 | 330,000 tested, 0.47% active; in the data active means inhibition above about 45%, passing the limit was not always enough
RAD54 branch – inhibitors of human RAD54 branch migration; Q92698; RAD54 Holliday junction branch migration, FAM/BHQ fluorescence; inhibition, % at 10.4 µM; 360,000 tested, 0.14% active; AID 602329;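 active means mean normalized replicate activity at least 40 and at least half of replicates scoring 40 or more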;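 further: inhibitors cause a drop in the FAM fluorescence signal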
Target sequence (Q92698 whole entry, looked up): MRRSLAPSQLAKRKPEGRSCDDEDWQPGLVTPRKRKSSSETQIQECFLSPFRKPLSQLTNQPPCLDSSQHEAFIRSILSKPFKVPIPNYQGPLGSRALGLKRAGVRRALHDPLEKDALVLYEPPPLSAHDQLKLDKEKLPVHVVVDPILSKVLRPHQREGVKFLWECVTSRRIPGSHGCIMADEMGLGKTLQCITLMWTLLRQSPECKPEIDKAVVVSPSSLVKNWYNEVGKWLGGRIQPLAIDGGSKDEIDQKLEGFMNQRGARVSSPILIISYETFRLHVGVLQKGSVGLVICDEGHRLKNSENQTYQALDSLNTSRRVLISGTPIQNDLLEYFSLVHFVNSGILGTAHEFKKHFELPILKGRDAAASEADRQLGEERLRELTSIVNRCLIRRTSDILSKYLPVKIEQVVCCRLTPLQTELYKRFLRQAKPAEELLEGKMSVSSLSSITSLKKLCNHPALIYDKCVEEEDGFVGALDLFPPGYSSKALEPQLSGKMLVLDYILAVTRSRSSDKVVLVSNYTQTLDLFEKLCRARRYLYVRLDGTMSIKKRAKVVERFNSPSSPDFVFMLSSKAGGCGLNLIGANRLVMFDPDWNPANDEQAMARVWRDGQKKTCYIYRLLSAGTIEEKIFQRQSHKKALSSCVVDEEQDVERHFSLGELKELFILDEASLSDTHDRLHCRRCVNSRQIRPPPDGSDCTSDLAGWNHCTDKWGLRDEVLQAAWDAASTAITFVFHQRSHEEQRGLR
PREPL inh – inhibitors of human prolyl oligopeptidase-like enzyme PREPL. Q4J6C6. recombinant PREPL, fluorescence polarization activity-based probe. inhibition, % at 5.96 µM. 320,000 tested, 0.68% active. AID 2751; in the data active means inhibition above about 43%
MIN6 prolif-1 – inducers of beta-cell replication in MIN6 cells. proliferation, % at 10 µM. 330,000 tested, 0.29% active. AID 2380. MIN6 cells proliferation, ATPlite luminescence, 48 h; cells starved in 0.2% serum; 100% = growth in 10% serum;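 active means compounds whose signal lies at least 3.5 SD above the mean of all wells on their plate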
FID counter – fluorescent intercalator displacement, NS3 helicase counter-screen | DNA fluorescent intercalator displacement, fluorescence | 290,000 tested, 0.17% active | AID 1845 | inhibition, % at 7.9 µM; in the data active means inhibition above about 37%;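 further: higher means more ethidium bromide displaced from hairpin DNA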
RAD52 anneal inh – RAD52 (human) annealing inhibition. P43351. recombinant RAD52 DNA annealing, FRET fluorescence. inhibition, % at 18.7 µM. 360,000 tested, 0.46% active. AID 651710;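 active means every replicate showing at least 50% inhibition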
MIN6 prolif-2 – confirmation of inducers of beta-cell replication in MIN6 cells; shares compounds with MIN6 prolif-1; MIN6 beta-cell proliferation, ATPlite luminescence, 48 h; cells kept in 0.2% serum; scaled between 0.2% and 10% serum; proliferation increase, % at 50 µM; 920 tested, under 10 active;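 active means proliferation increase above 40% at any of the four tested concentrations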
Of the large screens only hits and unclear results are named; the others gave an inactive call (follow-up assays come after a bar, where shown).

CNC[C@H]1OCCCC[C@@H](C)Oc2ccc(NC(=O)Nc3ccccc3)cc2C(=O)N([C@@H](C)CO)C[C@@H]1C	none (no result: UBC13 inh, PREPL inh, MIN6 prolif-1, FID counter)
CCc1noc(C)c1C(=O)N1CCN(S(=O)(=O)c2c(C)c(C)cc(C)c2C)CC1	MIN6 prolif-1 14.0 (no result: FID counter) | MIN6 prolif-2 inactive
C[C@@H]1CCCCO[C@H](CN(C)C(=O)C2CCCCC2)[C@@H](C)CN([C@H](C)CO)C(=O)c2cc(NC(=O)Nc3ccc(F)cc3)ccc2O1	none (no result: UBC13 inh, PREPL inh, MIN6 prolif-1, FID counter)
COC(=O)Cc1c(O)ccn(CCc2ccc(OC)c(OC)c2)c1=O	MIN6 prolif-1 7.2 | MIN6 prolif-2 inactive
COCCn1c(-c2ccc3ccccc3c2)nc2c1c(=O)[nH]c(=O)n2CC(C)C	MIN6 prolif-1 9.0 | MIN6 prolif-2 inactive
CCOC(=O)c1cc(NC(=O)CNCC(c2ccccc2)N(C)C)cc(C(=O)OCC)c1 (stereo not given)	FID counter 37.9
COc1ccc2c3c([nH]c2c1)[C@@H](CO)N(C(=O)CN(C)C)CC31CCN(Cc2ccccc2Cl)CC1	none (no result: UBC13 inh, RAD54 branch, PREPL inh, MIN6 prolif-1, FID counter)
CC(C)CC#Cc1cnc2c(c1)C(=O)N([C@H](C)CO)C[C@@H](C)[C@@H](CN(C)C(=O)c1cccc(F)c1)O2	none (no result: UBC13 inh, PREPL inh, MIN6 prolif-1, FID counter)
CO[C@@H]1CN(C)C(=O)c2ccc(NC(=O)C3CCCCC3)cc2OC[C@@H](C)N(Cc2cccnc2)C[C@H]1C	none (no result: UBC13 inh, PREPL inh, MIN6 prolif-1, FID counter)
C[C@H]1CN([C@@H](C)CO)C(=O)c2cc(NC(=O)Nc3cccc4ccccc34)ccc2O[C@@H]1CN(C)Cc1ccc(C(=O)Nc2ccccc2N)cc1	none (no result: UBC13 inh, PREPL inh, MIN6 prolif-1, FID counter)
CCCCN(Cc1ccccc1)c1ncnc2nc[nH]c12	UBC13 inh 46.9 (no result: RAD52 anneal inh)
COc1ccc(NC(=O)Nc2ccc3c(c2)CC(=O)N([C@@H](C)CO)C[C@H](C)[C@H](CN(C)C(=O)NC(C)C)O3)cc1	none (no result: UBC13 inh, PREPL inh, MIN6 prolif-1, FID counter)
COc1ccc(C#Cc2ccc([C@@H]3[C@H](CO)N4CCCCN(C)C[C@@H]34)cc2)cc1	RAD52 anneal inh 63.3 (no result: UBC13 inh, PREPL inh, MIN6 prolif-1, FID counter)
C[C@@H]1CN([C@@H](C)CO)C(=O)c2cc(NC(=O)Nc3ccc4c(c3)OCO4)ccc2O[C@H]1CN(C)Cc1ccc(Cl)c(Cl)c1	none (no result: UBC13 inh, PREPL inh, MIN6 prolif-1, FID counter)
COc1ccc(/C=N/n2cnnc2)cc1COc1ccccn1	none (no result: RAD52 anneal inh)
Nc1ccc(C2=Nc3cccc4cccc(c34)N2)cc1	none (no result: UBC13 inh, PREPL inh, MIN6 prolif-1)
CCCNC(=O)[C@H]1[C@H](CO)[C@H]2Cn3c(ccc(/C=C/c4ccccc4)c3=O)[C@@H]1N2C(=O)c1ccccc1	none (no result: UBC13 inh, PREPL inh, MIN6 prolif-1, FID counter)
CCOC(=O)c1c(NC(=O)Cc2cccs2)sc(C(=O)N2CCCCC2)c1C	MIN6 prolif-1 9.5 (no result: RAD52 anneal inh) | MIN6 prolif-2 inactive
Nc1ccc(S(=O)(=O)N2CCCc3ccccc32)cc1	MIN6 prolif-1 13.6 | MIN6 prolif-2 inactive
CCC(=O)N1CCCCN2[C@H](CO)[C@@H](c3ccc(C#Cc4ccccc4F)cc3)[C@@H]2C1	none (no result: UBC13 inh, PREPL inh, MIN6 prolif-1, FID counter)
COc1cccc(NC(=O)N(C)C[C@H]2Oc3ncc(C#Cc4ccccc4)cc3C(=O)N([C@H](C)CO)C[C@@H]2C)c1	none (no result: UBC13 inh, PREPL inh, MIN6 prolif-1, FID counter)
Cc1noc(C)c1NC(=O)N(C)C[C@@H]1Oc2ccc(NS(C)(=O)=O)cc2CC(=O)N([C@@H](C)CO)C[C@@H]1C	none (no result: UBC13 inh, PREPL inh, MIN6 prolif-1, FID counter, RAD52 anneal inh)
CCOc1ccc(CCNS(=O)(=O)c2ccc3c(c2)N(C(C)=O)CCO3)cc1OCC	MIN6 prolif-1 15.3 | MIN6 prolif-2 inactive
C[C@@H]1CN([C@@H](C)CO)C(=O)Cc2cc(NC(=O)CCC(F)(F)F)ccc2O[C@H]1CN(C)S(=O)(=O)c1ccccc1	none (no result: UBC13 inh, PREPL inh, MIN6 prolif-1, FID counter)
CCCC(=O)N1CC2(CN(C(=O)CC3CC3)C2)c2c(n(C)c3cc(OC)ccc23)[C@H]1CO	none (no result: UBC13 inh, RAD54 branch, PREPL inh, MIN6 prolif-1, FID counter)
C[C@@H]1CCCCO[C@H](CN(C)C)[C@H](C)CN([C@H](C)CO)C(=O)c2cc(NC(=O)Nc3ccc4c(c3)OCO4)ccc2O1	none (no result: UBC13 inh, PREPL inh, MIN6 prolif-1, FID counter)
N#CC(C#N)=C1NC2(CCCCC2)Cc2ccccc21	MIN6 prolif-1 5.2 | MIN6 prolif-2 inactive
CN(C)CCNCCCNc1c2ccccc2nc2cccc([N+](=O)[O-])c12	RAD52 anneal inh 81.5 (no result: UBC13 inh, RAD54 branch, PREPL inh, MIN6 prolif-1, FID counter)
CN(C)c1ccc2c(c1)[C@@H]1C[C@H](CC(=O)NCc3ccccc3)O[C@@H](CO)[C@@H]1O2	none (no result: UBC13 inh, PREPL inh, MIN6 prolif-1, FID counter)
C[C@H]1CN([C@@H](C)CO)C(=O)Cc2cc(NC(=O)Nc3cccc4ccccc34)ccc2O[C@@H]1CN(C)Cc1ccc2c(c1)OCO2	none (no result: UBC13 inh, PREPL inh, MIN6 prolif-1, FID counter)
C=CCOc1ccc(-c2nc3c(c(=O)[nH]c(=O)n3CCC)n2CCCC)cc1	MIN6 prolif-1 0.0 | MIN6 prolif-2 inactive
Cc1ccccc1Cn1c(C(=O)OC(C)C)cc2c1ccn2C	none (no result: RAD52 anneal inh)
COc1ccc(/C(C)=N/NC(=O)C(NC(=O)c2ccccc2)c2n[nH]c(=O)c3ccccc23)c(OC)c1 (stereo not given)	MIN6 prolif-1 6.8 | MIN6 prolif-2 inactive
CC(C)NC(=O)Nc1ccc2c(c1)C(=O)N([C@H](C)CO)C[C@@H](C)[C@@H](CN(C)Cc1ccc(C(=O)O)cc1)OCCCC[C@H](C)O2	none (no result: UBC13 inh, PREPL inh, MIN6 prolif-1, FID counter)
O=C(CSc1ccc2nnc(CCNC(=O)c3ccccc3)n2n1)NCCc1ccccc1	MIN6 prolif-1 10.4 | MIN6 prolif-2 inactive
CCOC(=O)c1c(S(=O)(=O)NCC(=O)Nc2ccc(OC)cc2)c(C)n(C)c1C	MIN6 prolif-1 12.8 | MIN6 prolif-2 inactive
CC(=O)NCCc1nc2cc(NC(=O)COc3ccc(C)cc3)ccc2n1C	MIN6 prolif-1 9.2 | MIN6 prolif-2 inactive
CC(C)Sc1nc2c(cnn2-c2ccc(Cl)cc2)c(=O)[nH]1	MIN6 prolif-1 10.8 | MIN6 prolif-2 inactive
COc1ccc(/C(C)=N/NC(=O)CNC(=O)c2cccnc2)c(OC)c1	MIN6 prolif-1 6.4 | MIN6 prolif-2 inactive
COCCCn1c(-c2ccc(OC)cc2)nc2c1c(=O)[nH]c(=O)n2Cc1ccccc1	MIN6 prolif-1 0.0 | MIN6 prolif-2 inactive
C[C@H](CO)N1C[C@H](C)[C@H](CN(C)S(=O)(=O)c2ccc(Oc3ccccc3)cc2)OCc2cn(nn2)CCCC1=O	none (no result: UBC13 inh, PREPL inh, MIN6 prolif-1, FID counter)
COc1cccc(NC(=S)N(CCCN2CCCC2)Cc2cccn2Cc2ccc(Cl)cc2)c1	FID counter 36.9
CS(=O)(=O)Nc1ccc2c(c1)[C@@H]1C[C@@H](CC(=O)NCc3ccncc3)O[C@@H](CO)[C@@H]1O2	none (no result: UBC13 inh, PREPL inh, MIN6 prolif-1, FID counter)
COc1ccc(C#Cc2ccc([C@@H]3[C@@H](CO)N4CCCCN(C)C[C@H]34)cc2)cc1	none (no result: UBC13 inh, PREPL inh, MIN6 prolif-1, FID counter)
CO[C@@H]1CN(C)C(=O)c2cc(NC(=O)C3CC3)ccc2OC[C@H](C)N(C(=O)c2cnccn2)C[C@@H]1C	none (no result: UBC13 inh, PREPL inh, MIN6 prolif-1, FID counter)
COc1ccc(CN(C)C[C@@H]2OCCCC[C@H](C)Oc3ccc(NC(=O)Nc4ccc(C(F)(F)F)cc4)cc3C(=O)N([C@H](C)CO)C[C@@H]2C)cc1	RAD52 anneal inh 52.8 (no result: UBC13 inh, PREPL inh, MIN6 prolif-1, FID counter)
O=C(Nc1ccc(Cl)c(Cl)c1)c1ccc(Cl)c(Cl)c1	none
CCCCCCNC(=O)Nc1ccccc1	MIN6 prolif-1 8.2 (no result: RAD52 anneal inh) | MIN6 prolif-2 inactive
CCCc1c2ccccc2nc2ccccc12	MIN6 prolif-1 7.2 (no result: RAD52 anneal inh) | MIN6 prolif-2 inactive
CN1CCN(c2ccc(NC(=O)c3ccc(-c4ccc(Br)cc4)o3)cc2)CC1	FID counter 42.9 (no result: RAD54 branch)
CCN(CC)CCOc1ccc2c(c1)C(=NO)c1cc(OCCN(CC)CC)ccc1-2	RAD54 branch 125, FID counter 90 (no result: RAD52 anneal inh)
COc1cccc2c1c(NC(=O)Nc1ccc(F)cc1F)nn2C	MIN6 prolif-1 6.8 | MIN6 prolif-2 inactive

Screening data (PubChem)
